# Results published in PubChem BioAssay (NCI).
# About 83,000 compounds went through this panel and 20% of them were active in at least one assay; those are over-represented in the sample as a whole.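 Method: cells in 96-well plates; compound added at one concentration; 48 h incubation; percent growth measured; values under 10 scored active.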 A number with no mark means an inactive call. Calls of active or inactive are those of the source.
# Experiments:
# Test in all cases: NCI-60 one-dose screen, 48 h (100 = growth as untreated, 0 = no growth, -100 = all killed)
# Settings in all cases: 10 µM unless noted
# DU-145 prostate = test system: DU-145 prostate
# K-562 leukemia = test system: K-562 leukemia
# MALME-3M melanoma = test system: MALME-3M melanoma
# MDA-MB-231 breast = test system: MDA-MB-231 breast
# RXF 393 renal = test system: RXF 393 renal
# SF-268 CNS = test system: SF-268 CNS
# SF-295 CNS = test system: SF-295 CNS
# SF-539 CNS = test system: SF-539 CNS
# UACC-257 melanoma = test system: UACC-257 melanoma
# M14 melanoma = test system: M14 melanoma
# HCT-15 colon = test system: HCT-15 colon
# HT29 colon = test system: HT29 colon
# SNB-75 CNS = test system: SNB-75 CNS
# SNB-19 CNS = test system: SNB-19 CNS
# U251 CNS = test system: U251 CNS
# PC-3 prostate = test system: PC-3 prostate
# SK-MEL-5 melanoma = test system: SK-MEL-5 melanoma
# UACC-62 melanoma = test system: UACC-62 melanoma
# LOX IMVI melanoma = test system: LOX IMVI melanoma
# SK-MEL-28 melanoma = test system: SK-MEL-28 melanoma
Structure (SMILES),growth (DU-145 prostate),growth (K-562 leukemia),growth (MALME-3M melanoma),growth (MDA-MB-231 breast),growth (RXF 393 renal),growth (SF-268 CNS),growth (SF-295 CNS),growth (SF-539 CNS),growth (UACC-257 melanoma),growth (M14 melanoma),growth (HCT-15 colon),growth (HT29 colon),growth (SNB-75 CNS),growth (SNB-19 CNS),growth (U251 CNS),growth (PC-3 prostate),growth (SK-MEL-5 melanoma),growth (UACC-62 melanoma),growth (LOX IMVI melanoma),growth (SK-MEL-28 melanoma)
COc1ccc(N2CCN(c3nc(-c4cc(OC)c(OC)c(OC)c4)nc4ccccc34)CC2)cc1,93.5%,79.1%,108%,71%,92.6%,87.7%,95.2%,96.9%,102%,71.3%,61.8%,81.5%,84.5%,93.5%,96.1%,41.3%,46.4%,56%,79.3%,87.1%
FC(F)(F)c1cc(Nc2ccc3cc(OCCCN4CCOCC4)ccc3n2)ccc1Cl,47.6%,-27.3% (active),47.4%,-17.8% (active),-0.217% (active),46.9%,-56.7% (active),-0.973% (active),49.2%,19%,-0.426% (active),-50.3% (active),10.8%,41.1%,-10.6% (active),23.5%,64.4%,-29.7% (active),-82.1% (active),13.7%
C=CCSc1nc2ccccc2cc1/C=N/O,110%,92.3%,129%,97.6%,68.8%,90.8%,94.7%,104%,87.6%,91%,95.8%,92.7%,58%,89.3%,86.6%,83.1%,96.3%,71.2%,85.9%,88%
C=C(C)[C@@H]1CC[C@]2(C)[C@H](CC=C3[C@@H]4CC(C)(C)CC[C@]4(C(N)=O)CC[C@]32C)[C@@]1(C)CCC#N,42.1%,15.9%,10.4%,38.6%,2.74% (active),45.6%,38.5%,35.7%,17.5%,44.7%,14.8%,39.3%,29.3%,47.7%,30.6%,-0.165% (active),-2.59% (active),15.7%,36.9%,45.8%
C[C@@H]1N=C(c2ccc3ccccc3n2)Nc2nc3ccccn3c2C1=O,107%,102%,92.4%,79.4%,119%,101%,90.4%,86.7%,117%,105%,86.8%,115%,84.7%,91.2%,106%,96.8%,94.3%,90.1%,93%,112%
O=C(Nc1ccc(-n2cc(-c3ccncc3)c(-c3ccc(Cl)c(O)c3)n2)cc1)N1CCOCC1,109%,89.9%,92.1%,105%,135%,99.9%,96.4%,92.7%,109%,97%,102%,98.1%,93.3%,103%,96.9%,87.4%,99.1%,101%,98%,100%
O=C(Nc1cccc(Oc2nnc(Cl)c3ccccc23)c1)Nc1ccc(Cl)c(C(F)(F)F)c1,-5.14% (active),-8.66% (active),-49.9% (active),-57.3% (active),-62.3% (active),-32.2% (active),-56.3% (active),-73.4% (active),-68.4% (active),-62.8% (active),-64% (active),-75.9% (active),-59.3% (active),-5.9% (active),-75.4% (active),-38.1% (active),-98.8% (active),-82.5% (active),-93.2% (active),-62.5% (active)
Cn1c(=O)c2c(nc(Cl)n2CCl)n(C)c1=O,113%,21.3%,75.6%,105%,53%,104%,112%,103%,84.5%,12.4%,13.6%,80.9%,94%,100%,96%,98.5%,88.1%,94.7%,-0.952% (active),55%
